According to paper PMC7862700, “An all-to-all approach to the identification of sequence-specific readers for epigenetic DNA modifications on cytosine”:

How the values were obtained:
Test in all cases: DAPPL (digital affinity profiling via proximity ligation, sequencing); 10 mM Tris-HCl pH 7.5, 50 mM NaCl, 1 mM DTT, 4% glycerol, room temperature, 30 min; GST-TFs on glutathione beads, 16-mer random dsDNA library, 0.1% formaldehyde crosslink after washing; high values mean tight binding
FLI1 = biological target: T1, FLI1 (Homo sapiens, UniProt Q01543 1-452); details: protein: recombinant; tags: N-terminal GST; dsDNA, one strand shown
T1 sequence: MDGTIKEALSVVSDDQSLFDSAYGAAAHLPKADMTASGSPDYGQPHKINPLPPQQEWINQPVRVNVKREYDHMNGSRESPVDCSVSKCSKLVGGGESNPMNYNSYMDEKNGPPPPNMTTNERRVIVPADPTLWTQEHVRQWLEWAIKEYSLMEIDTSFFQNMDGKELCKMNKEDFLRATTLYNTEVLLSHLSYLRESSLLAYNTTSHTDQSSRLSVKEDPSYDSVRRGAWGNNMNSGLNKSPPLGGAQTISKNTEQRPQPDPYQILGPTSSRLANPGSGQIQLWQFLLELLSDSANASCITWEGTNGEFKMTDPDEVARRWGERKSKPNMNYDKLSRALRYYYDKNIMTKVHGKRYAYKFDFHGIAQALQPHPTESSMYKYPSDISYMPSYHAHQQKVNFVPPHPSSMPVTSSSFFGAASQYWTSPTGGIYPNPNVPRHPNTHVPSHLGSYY
Method in brief: (§1)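 Human transcription factors fused to GST were expressed in yeast, captured on glutathione beads, given DNA barcodes and pooled with a GST-only negative control. Pools were incubated with 200 nmole of a 16-mer random double-stranded DNA library in Tris/NaCl/DTT/glycerol buffer at room temperature for 30 min. They were then washed, crosslinked with 0.1% formaldehyde, proximity-ligated (BsaI/T4 ligase, 1 h, 37 °C), PCR-amplified and sequenced on an Illumina NextSeq500. Binding signal is each 6-mer's read frequency for a factor divided by its frequency for the GST control.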

ELK1 = biological target: T2, ELK1 (Homo sapiens, UniProt P19419 1-428); details: protein: recombinant; tags: N-terminal GST; dsDNA, one strand shown
T2 sequence: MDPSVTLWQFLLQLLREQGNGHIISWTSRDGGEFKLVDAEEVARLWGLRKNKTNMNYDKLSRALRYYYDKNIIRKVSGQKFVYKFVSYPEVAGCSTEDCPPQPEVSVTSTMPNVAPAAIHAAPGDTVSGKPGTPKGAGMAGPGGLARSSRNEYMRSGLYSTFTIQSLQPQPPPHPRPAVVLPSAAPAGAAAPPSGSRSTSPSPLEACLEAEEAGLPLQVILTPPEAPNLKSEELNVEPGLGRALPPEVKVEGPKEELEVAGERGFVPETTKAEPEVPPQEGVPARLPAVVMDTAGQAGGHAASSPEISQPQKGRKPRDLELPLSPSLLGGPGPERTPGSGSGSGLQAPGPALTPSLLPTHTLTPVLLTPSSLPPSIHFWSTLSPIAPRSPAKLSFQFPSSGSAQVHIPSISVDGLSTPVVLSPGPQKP
Method in brief: as §1

GABPA = biological target: T3, GABPA (Homo sapiens, UniProt Q06546 1-454); details: protein: recombinant; tags: N-terminal GST; dsDNA, one strand shown
T3 sequence: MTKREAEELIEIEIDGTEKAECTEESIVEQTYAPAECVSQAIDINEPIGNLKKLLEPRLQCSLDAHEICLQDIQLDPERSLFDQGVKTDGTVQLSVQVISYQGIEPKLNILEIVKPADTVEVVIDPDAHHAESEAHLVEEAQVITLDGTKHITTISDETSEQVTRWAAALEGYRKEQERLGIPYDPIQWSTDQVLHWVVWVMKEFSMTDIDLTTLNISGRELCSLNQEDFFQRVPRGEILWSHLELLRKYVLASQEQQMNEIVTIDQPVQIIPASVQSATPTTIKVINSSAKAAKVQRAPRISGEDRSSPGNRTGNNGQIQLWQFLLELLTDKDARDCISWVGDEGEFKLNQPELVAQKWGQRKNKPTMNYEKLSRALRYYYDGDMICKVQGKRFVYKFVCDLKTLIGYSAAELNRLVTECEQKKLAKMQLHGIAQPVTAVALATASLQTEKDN
Method in brief: as §1

ERG = biological target: T4, ERG (Homo sapiens, UniProt P11308 1-479); details: protein: recombinant; tags: N-terminal GST; dsDNA, one strand shown
T4 sequence: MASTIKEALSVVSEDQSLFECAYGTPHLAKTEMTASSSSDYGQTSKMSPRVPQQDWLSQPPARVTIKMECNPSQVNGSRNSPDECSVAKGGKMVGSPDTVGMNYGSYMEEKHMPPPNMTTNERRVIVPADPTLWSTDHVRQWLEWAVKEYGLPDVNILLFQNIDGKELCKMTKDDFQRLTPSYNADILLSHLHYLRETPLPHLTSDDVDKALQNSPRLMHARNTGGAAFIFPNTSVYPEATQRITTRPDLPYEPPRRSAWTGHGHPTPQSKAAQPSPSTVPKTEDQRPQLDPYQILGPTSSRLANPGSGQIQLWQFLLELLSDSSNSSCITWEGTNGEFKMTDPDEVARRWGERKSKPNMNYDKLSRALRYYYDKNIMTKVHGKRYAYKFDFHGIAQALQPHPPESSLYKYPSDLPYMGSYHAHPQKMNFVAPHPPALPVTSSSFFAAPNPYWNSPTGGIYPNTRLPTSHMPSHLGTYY
Method in brief: as §1

ELF1 = ELF1 (Homo sapiens, UniProt P32519 1-619); details: protein: recombinant; tags: N-terminal GST; dsDNA, one strand shown
Chain of ELF1 (P32519 whole entry): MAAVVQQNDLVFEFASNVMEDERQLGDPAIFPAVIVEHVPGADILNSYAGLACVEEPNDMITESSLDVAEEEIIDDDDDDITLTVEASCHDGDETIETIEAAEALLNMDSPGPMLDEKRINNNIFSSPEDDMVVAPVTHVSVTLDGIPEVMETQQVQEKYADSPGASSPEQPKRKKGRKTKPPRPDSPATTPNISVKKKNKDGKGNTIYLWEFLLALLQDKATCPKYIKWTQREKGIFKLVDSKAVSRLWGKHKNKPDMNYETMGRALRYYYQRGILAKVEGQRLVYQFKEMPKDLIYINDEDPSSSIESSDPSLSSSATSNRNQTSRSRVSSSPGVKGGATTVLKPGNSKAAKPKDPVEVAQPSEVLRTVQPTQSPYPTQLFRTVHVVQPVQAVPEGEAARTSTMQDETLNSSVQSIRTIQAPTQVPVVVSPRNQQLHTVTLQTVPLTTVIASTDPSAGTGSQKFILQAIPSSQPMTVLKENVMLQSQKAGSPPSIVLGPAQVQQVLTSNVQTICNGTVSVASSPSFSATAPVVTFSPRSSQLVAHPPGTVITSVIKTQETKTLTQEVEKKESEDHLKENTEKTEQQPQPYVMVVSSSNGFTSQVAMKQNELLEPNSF
Method in brief: as §1

EHF = biological target: T5, EHF (Homo sapiens, UniProt Q9NZC4 1-300); details: protein: recombinant; tags: N-terminal GST; dsDNA, one strand shown
T5 sequence: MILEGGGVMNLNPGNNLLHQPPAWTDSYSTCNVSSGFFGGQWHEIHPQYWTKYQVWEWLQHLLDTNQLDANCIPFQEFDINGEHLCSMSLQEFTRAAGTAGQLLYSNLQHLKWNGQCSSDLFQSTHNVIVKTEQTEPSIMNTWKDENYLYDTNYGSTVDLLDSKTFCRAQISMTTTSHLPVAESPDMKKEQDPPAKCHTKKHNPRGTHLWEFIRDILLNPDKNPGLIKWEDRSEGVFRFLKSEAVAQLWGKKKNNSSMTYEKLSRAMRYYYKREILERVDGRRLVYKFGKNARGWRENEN
Method in brief: as §1

SPI1 = SPI1 (Homo sapiens, UniProt P17947 1-270); details: protein: recombinant; tags: N-terminal GST; dsDNA, one strand shown
Method in brief: as §1

SPIB = SPIB (Homo sapiens, UniProt Q01892 1-262); details: protein: recombinant; tags: N-terminal GST; dsDNA, one strand shown
Chain of SPIB (Q01892 whole entry): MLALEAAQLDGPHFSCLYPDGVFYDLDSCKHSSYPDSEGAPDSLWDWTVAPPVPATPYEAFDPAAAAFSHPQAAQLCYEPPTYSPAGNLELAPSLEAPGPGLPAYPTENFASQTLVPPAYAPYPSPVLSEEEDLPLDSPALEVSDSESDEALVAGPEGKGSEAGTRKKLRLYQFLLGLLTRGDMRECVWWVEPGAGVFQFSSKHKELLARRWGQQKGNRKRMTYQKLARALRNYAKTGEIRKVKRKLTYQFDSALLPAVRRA
Method in brief: as §1

ELK3 = biological target: T6, ELK3 (Homo sapiens, UniProt P41970 1-407); details: protein: recombinant; tags: N-terminal GST; dsDNA, one strand shown
T6 sequence: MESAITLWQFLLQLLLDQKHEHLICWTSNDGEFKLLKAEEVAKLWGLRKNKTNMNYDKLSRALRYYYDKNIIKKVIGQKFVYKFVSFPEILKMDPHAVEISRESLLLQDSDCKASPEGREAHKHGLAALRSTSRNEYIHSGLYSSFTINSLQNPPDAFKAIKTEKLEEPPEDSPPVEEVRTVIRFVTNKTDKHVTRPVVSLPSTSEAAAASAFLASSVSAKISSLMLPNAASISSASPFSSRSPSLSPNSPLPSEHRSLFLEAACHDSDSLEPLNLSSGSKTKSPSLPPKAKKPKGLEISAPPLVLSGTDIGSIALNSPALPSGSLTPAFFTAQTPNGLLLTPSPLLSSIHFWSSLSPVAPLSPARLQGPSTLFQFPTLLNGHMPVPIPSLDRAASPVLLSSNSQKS
Method in brief: as §1

FEV = biological target: T7, FEV (Homo sapiens, UniProt Q99581 1-238); details: protein: recombinant; tags: N-terminal GST; dsDNA, one strand shown
T7 sequence: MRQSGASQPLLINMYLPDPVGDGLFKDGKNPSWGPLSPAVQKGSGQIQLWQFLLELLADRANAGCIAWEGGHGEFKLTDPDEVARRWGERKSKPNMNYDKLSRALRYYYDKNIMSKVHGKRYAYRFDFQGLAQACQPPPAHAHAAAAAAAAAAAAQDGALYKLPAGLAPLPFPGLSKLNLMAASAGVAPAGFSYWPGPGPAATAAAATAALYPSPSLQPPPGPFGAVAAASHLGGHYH
Method in brief: as §1

ETV5 = ETV5 (Homo sapiens, UniProt P41161 1-510); details: protein: recombinant; tags: N-terminal GST; dsDNA, one strand shown
Chain of ETV5 (P41161 whole entry): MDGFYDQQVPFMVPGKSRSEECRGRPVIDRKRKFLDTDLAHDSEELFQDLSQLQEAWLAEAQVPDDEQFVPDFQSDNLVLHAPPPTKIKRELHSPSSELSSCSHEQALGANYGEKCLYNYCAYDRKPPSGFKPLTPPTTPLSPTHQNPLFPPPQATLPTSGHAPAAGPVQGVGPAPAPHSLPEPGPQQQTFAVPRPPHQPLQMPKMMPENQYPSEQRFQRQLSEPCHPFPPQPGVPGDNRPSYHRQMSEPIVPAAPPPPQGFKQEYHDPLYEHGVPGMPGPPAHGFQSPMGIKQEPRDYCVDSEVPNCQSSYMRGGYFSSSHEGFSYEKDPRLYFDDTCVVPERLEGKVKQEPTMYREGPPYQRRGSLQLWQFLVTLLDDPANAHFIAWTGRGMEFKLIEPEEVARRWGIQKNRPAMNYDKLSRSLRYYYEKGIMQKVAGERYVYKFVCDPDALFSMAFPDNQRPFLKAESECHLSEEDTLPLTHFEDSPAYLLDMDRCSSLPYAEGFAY
Method in brief: as §1

HSF1 = HSF1 (Homo sapiens, UniProt Q00613 1-529); details: protein: recombinant; tags: N-terminal GST; chain copies: 3; dsDNA, one strand shown
Chain of HSF1 (Q00613 whole entry): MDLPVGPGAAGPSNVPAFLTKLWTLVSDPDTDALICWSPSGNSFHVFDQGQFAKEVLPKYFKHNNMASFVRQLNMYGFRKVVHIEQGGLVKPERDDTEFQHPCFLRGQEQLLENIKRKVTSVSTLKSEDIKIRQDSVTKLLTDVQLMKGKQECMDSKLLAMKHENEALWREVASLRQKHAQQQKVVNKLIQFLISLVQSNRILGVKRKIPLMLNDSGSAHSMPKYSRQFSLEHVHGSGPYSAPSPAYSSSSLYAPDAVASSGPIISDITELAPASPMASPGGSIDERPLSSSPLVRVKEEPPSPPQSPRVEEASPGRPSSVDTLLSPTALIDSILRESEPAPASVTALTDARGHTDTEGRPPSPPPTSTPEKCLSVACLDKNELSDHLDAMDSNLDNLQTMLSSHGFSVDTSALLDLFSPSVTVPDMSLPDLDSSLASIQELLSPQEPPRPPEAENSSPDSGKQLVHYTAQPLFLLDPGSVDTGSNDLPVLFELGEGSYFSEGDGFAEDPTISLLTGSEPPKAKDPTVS
Method in brief: as §1

SPIC = biological target: T8, SPIC (Homo sapiens, UniProt Q8N5J4 1-248); details: protein: recombinant; tags: N-terminal GST; dsDNA, one strand shown
T8 sequence: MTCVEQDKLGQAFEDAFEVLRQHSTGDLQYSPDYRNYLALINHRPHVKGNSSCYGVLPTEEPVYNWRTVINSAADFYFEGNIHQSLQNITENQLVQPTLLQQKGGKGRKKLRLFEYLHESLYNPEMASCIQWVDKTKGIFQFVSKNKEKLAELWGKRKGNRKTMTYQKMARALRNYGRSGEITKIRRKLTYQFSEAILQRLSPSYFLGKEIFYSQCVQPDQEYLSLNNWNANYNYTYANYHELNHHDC
Method in brief: as §1

ELF4 = ELF4 (Homo sapiens, UniProt Q99607 1-663); details: protein: recombinant; tags: N-terminal GST; dsDNA, one strand shown
Chain of ELF4 (Q99607 whole entry): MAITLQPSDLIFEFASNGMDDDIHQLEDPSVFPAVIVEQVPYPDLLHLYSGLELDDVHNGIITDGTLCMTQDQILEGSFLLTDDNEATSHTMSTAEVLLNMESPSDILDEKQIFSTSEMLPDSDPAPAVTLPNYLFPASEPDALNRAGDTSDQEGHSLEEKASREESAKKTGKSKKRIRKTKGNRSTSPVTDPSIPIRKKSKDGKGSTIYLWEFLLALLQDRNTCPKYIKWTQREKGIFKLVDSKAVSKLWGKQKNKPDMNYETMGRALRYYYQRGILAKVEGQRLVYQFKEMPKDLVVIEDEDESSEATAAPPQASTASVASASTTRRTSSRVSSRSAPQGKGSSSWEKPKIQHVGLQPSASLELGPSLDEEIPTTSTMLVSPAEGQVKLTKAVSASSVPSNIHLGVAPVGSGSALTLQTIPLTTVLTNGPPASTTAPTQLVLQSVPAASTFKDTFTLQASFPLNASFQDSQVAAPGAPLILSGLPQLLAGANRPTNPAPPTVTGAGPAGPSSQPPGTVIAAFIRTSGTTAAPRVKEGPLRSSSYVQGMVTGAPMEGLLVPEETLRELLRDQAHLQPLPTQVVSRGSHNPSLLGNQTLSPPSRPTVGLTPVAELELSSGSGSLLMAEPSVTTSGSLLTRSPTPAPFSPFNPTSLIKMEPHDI
Method in brief: as §1

ELK4 = biological target: T9, ELK4 (Homo sapiens, UniProt P28324-2 1-405); details: protein: recombinant; tags: N-terminal GST; dsDNA, one strand shown
T9 sequence: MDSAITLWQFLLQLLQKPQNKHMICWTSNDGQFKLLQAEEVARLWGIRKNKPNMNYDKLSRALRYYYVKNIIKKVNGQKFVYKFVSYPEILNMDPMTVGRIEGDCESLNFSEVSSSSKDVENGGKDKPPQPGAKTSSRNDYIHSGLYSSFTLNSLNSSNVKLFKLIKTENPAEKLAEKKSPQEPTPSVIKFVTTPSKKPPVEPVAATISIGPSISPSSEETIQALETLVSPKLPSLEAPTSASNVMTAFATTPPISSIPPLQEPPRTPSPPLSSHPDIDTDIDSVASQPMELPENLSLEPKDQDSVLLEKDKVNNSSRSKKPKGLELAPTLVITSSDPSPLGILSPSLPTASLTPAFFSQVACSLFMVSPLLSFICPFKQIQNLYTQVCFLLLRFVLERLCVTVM
Method in brief: as §1

ETV2 = biological target: T10, ETV2 (Homo sapiens, UniProt O00321 1-342); details: protein: recombinant; tags: N-terminal GST; dsDNA, one strand shown
T10 sequence: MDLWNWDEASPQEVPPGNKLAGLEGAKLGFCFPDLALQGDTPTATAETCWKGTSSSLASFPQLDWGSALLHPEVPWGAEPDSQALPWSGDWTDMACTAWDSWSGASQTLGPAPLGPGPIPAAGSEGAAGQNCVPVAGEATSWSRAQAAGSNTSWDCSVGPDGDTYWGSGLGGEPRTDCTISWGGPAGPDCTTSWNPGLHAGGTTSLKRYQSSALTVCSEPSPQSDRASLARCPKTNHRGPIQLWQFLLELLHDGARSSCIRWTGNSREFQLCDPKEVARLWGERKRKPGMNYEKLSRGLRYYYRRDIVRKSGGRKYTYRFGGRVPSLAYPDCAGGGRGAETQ
Method in brief: as §1

ELF3 = biological target: T11, ELF3 (Homo sapiens, UniProt P78545 1-371); details: protein: recombinant; tags: N-terminal GST; dsDNA, one strand shown
T11 sequence: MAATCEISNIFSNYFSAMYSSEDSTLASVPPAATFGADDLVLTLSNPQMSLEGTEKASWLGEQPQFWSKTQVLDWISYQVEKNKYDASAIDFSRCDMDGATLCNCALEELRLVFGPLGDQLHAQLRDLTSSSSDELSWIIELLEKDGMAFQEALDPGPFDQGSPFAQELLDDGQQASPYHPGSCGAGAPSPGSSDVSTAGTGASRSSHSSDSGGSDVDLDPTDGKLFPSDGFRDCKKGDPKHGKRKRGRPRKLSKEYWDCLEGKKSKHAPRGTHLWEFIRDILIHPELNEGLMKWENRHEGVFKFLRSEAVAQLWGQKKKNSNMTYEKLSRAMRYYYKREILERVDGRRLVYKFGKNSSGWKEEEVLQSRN
Method in brief: as §1

CRX = CRX (Homo sapiens, UniProt O43186 1-299); details: protein: recombinant; tags: N-terminal GST; dsDNA, one strand shown
Chain of CRX (O43186 whole entry): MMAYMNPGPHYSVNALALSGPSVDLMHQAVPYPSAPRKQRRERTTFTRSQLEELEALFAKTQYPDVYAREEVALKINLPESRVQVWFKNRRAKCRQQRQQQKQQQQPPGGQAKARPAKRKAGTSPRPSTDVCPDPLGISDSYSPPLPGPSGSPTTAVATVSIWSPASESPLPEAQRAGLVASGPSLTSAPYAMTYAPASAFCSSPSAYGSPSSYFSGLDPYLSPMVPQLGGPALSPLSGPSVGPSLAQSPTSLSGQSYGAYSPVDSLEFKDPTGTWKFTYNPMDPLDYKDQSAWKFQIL
Method in brief: as §1

ETV1 = ETV1 (Homo sapiens, UniProt P50549 1-477); details: protein: recombinant; tags: N-terminal GST; dsDNA, one strand shown
Chain of ETV1 (P50549 whole entry): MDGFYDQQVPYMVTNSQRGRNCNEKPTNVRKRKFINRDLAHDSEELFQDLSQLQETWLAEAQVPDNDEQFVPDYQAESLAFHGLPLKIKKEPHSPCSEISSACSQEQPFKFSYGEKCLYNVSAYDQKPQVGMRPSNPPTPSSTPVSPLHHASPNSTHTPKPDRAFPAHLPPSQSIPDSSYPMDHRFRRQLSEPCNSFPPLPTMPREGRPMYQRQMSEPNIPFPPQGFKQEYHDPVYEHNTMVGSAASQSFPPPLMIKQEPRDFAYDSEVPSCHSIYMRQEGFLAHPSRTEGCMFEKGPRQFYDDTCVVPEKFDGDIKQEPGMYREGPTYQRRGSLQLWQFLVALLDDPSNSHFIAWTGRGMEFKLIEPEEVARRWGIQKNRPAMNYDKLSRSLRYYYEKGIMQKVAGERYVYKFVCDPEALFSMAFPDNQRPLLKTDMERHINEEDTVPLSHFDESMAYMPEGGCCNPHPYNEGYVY
Method in brief: as §1

AGCCTT
binding signal (FLI1): 1.12 fold enrichment (6-mer frequency, TF over GST control)
binding signal (ELK1): 1.11 fold enrichment (6-mer frequency, TF over GST control)
binding signal (GABPA): 1.01 fold enrichment (6-mer frequency, TF over GST control)
binding signal (ERG): 1.11 fold enrichment (6-mer frequency, TF over GST control)
binding signal (ELF1): 1.2 fold enrichment (6-mer frequency, TF over GST control)
binding signal (EHF): 1.15 fold enrichment (6-mer frequency, TF over GST control)
binding signal (SPI1): 1.12 fold enrichment (6-mer frequency, TF over GST control)
binding signal (SPIB): 1.21 fold enrichment (6-mer frequency, TF over GST control)
binding signal (ELK3): 1.03 fold enrichment (6-mer frequency, TF over GST control)
binding signal (FEV): 1.15 fold enrichment (6-mer frequency, TF over GST control)
binding signal (ETV5): 1.13 fold enrichment (6-mer frequency, TF over GST control)
binding signal (HSF1): 1.26 fold enrichment (6-mer frequency, TF over GST control)
binding signal (SPIC): 1.17 fold enrichment (6-mer frequency, TF over GST control)
binding signal (ELF4): 1.18 fold enrichment (6-mer frequency, TF over GST control)
binding signal (ELK4): 1.03 fold enrichment (6-mer frequency, TF over GST control)
binding signal (ETV2): 1.2 fold enrichment (6-mer frequency, TF over GST control)
binding signal (ELF3): 1.23 fold enrichment (6-mer frequency, TF over GST control)
binding signal (CRX): 1.42 fold enrichment (6-mer frequency, TF over GST control)
binding signal (ETV1): 1.17 fold enrichment (6-mer frequency, TF over GST control)
